Test results: PubChem BioAssay (NCATS)
Results filed as inconclusive are left out. Entries that show only a call come without a potency. A number with no mark means an inactive call. The source made the active and inactive calls. Calls come from the whole dose curve; as a rule, active = well fitted curve in the direction sought with a large enough effect; inconclusive = small, poorly fitted or top-dose-only effect, or another doubt; inactive = no such curve, though single readings can be large; an effect the other way counts as inactive or inconclusive.

Columns and labels:
[1] = Primary qHTS for inhibitors of nuclear receptor binding SET domain protein 2 (NSD2) in an isogenic RCH-ACV NSD2 p.E1099K mutant (9B) (AID 1645876)
[2] = Primary qHTS for inhibitors of nuclear receptor binding SET domain protein 2 (NSD2) in an RCH-ACV wild type WT cells (2C) (AID 1645877)
Note: nearly all actives have a fitted effect of over 70% in size.
Potency is the fitted concentration of half-maximal effect.

| Compound | Potency [1] | Potency [2] | activity change, negative = viability loss [1] | activity change, negative = cell killing [2] |
| --- | --- | --- | --- | --- |
| Cc1c2cc(c(C(=O)O)c1C)OC1OC(C(O)C(O)C1O)C(O)C(O)C1OC(O2)C(O)C(O)C1O (centres undefined) | inactive | inactive |  |  |
| C=C(C)C1CCC(C)C12CC(O)C1(C)OC1C2OC(=O)C(N)CCC(=O)O (centres undefined) | inactive | inactive |  |  |
| CN[C@@H]1[C@H](O[C@H]2[C@H](O[C@@H]3[C@@H](O)[C@H](O)[C@@H](N=C(N)N)[C@H](O)[C@H]3N=C(N)N)O[C@@H](C)[C@]2(O)C=O)O[C@@H](CO)[C@H](O)[C@H]1O | inactive | inactive |  |  |
| CC1CC(=O)C2=C(CCC3(O)C(O)c4c(O)cccc4C(=O)C23O)C1 (centres undefined) | inactive | inactive |  |  |
| C=C1OC2CC(C(=O)O)C=CC2NC1=O (centres undefined) | inactive | inactive |  |  |
| CC(=O)OC[C@H]1O[C@H](O[C@]2(CO)O[C@H](CO)[C@@H](OC(=O)/C=C/c3ccccc3)[C@@H]2O)[C@H](O)[C@@H](O)[C@@H]1O | inactive | inactive |  |  |
| CC1CCC2(C=O)C(CO)=CCCC2C1(C)CC(=O)O (centres undefined) | inactive | inactive |  |  |
| C=CC(C)(CC/C=C(\C)C(=O)OC)OC1OC(COC(=O)CC(C)(O)CC(=O)O)C(OC2OC(CO)C(O)C(O)C2O)C(O)C1O (centres undefined) | inactive | inactive |  |  |
| C/C=C/C=C/C(O)=C1\C(O)=C(C)C(=O)[C@@]2(C)OC(=O)[C@@](C)(NC(=O)/C=C/C(=O)O)[C@@H]12 | inactive | inactive |  |  |
| C=CC(C)(O)CC[C@H]1C(=C)CCC2[C@](C)(C(=O)O)CCC[C@@]21C (some centres undefined) | inactive | inactive |  |  |
| CC12CCC3c4ccc(O)cc4CCC3C1CC(OC1OC(C(=O)O)C(O)C(O)C1O)C2O (centres undefined) | inactive | inactive |  |  |
| C[C@@H]1C(=O)O[C@H](C)[C@H]1CC(=O)[C@](C)(O)[C@H]1CC[C@@]2(O)C3=CC(=O)[C@@H]4C[C@@H](O)[C@@H](O)C[C@]4(C)C3CC[C@]12C (some centres undefined) | inactive | inactive |  |  |
| C[C@@]1(O)[C@H](O)[C@@H](CO)O[C@H]1n1ccc(N)nc1=O | 20.5 µM (active) | 23 µM (active) |  |  |
| Cc1ccc(S(=O)(=O)c2ccc([N+](=O)[O-])o2)cc1 | 0.649 µM (active) | 0.163 µM (active) |  |  |
| CS(=O)(=O)c1ccc(-c2nnc(/C=C/c3nnc(-c4ccc(C#N)cc4)o3)n2-c2ccccc2Cl)nc1 | inactive | inactive |  |  |
| CC[C@H]1OC(=O)[C@H](C)[C@@H](O[C@H]2C[C@@](C)(OC)[C@@H](O)[C@H](C)O2)[C@H](C)[C@@H](O[C@@H]2O[C@H](C)C[C@H](N(C)C)[C@H]2O)[C@](C)(O)C[C@@H](C)C(=O)[C@H](C)[C@H]2OC(=O)O[C@@]21C | inactive | inactive |  |  |
| CC(O)CO[C@@H]1O[C@H](CO)[C@@H](O)[C@H](O)[C@H]1O (some centres undefined) | inactive | inactive |  |  |
| COc1cc(C)c(C(=O)Oc2cc(C)c(C(=O)Oc3cc(C)c(C(=O)NC(C)C(=O)O)c(O)c3)c(O[C@@H]3O[C@H](CO)[C@@H](O)[C@H](O)[C@H]3OC(C)=O)c2)c(OC)c1 (some centres undefined) | inactive | inactive |  |  |
| COc1c2c(c(C)c3c1C(=O)OC3)OC1(C)CC(O)C(C(C)(C)O)C(C)(CCC(=O)O)C1C2 (centres undefined) | inactive | inactive |  |  |
| CC1(C)CC[C@]2(C(=O)O[C@@H]3O[C@H](CO)[C@@H](O)[C@H](O)[C@H]3O)CC[C@]3(C)C(=CCC4[C@@]5(C)CC[C@H](O[C@@H]6O[C@H](C(=O)O)[C@@H](O)[C@H](O[C@@H]7O[C@H](CO)[C@H](O)[C@H](O)[C@H]7O)[C@H]6O)C(C)(C)C5CC[C@]43C)C2C1 (some centres undefined) |  |  | -8.36% [at 9.23 µM] | -15.1% [at 9.23 µM] |
| C/C(=C\C=C\C(C)C1CCC2(C)C3CCC4C(C)(C)C(=O)CCC45CC35CCC12C)C(=O)O (centres undefined) | inactive | inactive |  |  |
| CC1(C)CC[C@]2(C(=O)O)[C@H](O)C[C@]3(C)C(=CCC4[C@@]5(C)CC[C@H](O[C@@H]6O[C@H](CO[C@@H]7OC[C@H](O)[C@H](O)[C@H]7O[C@@H]7OC[C@@H](O)[C@H](O)[C@H]7O)[C@@H](O)[C@H](O)[C@H]6O[C@@H]6O[C@H](CO)[C@@H](O)[C@H](O)[C@H]6O)C(C)(C)C5CC[C@]43C)[C@@H]2C1 (some centres undefined) |  |  | -4.67% [at 9.23 µM] | -6.47% [at 9.23 µM] |
